We go through 64 sequences from the supplement of paper PMC11417369.

The full ranking holds about 25,000 sequences; the median of “ln(normalized median fluorescence intensity)” is about 9.3, and the highest 2% start at about 10. Only a selection was taken, and the highest values are over-represented in it overall.

The subject of this assay is PF3D7_0420300 AP2 domain 1 (GST-tagged). Kind of assay: gcPBM binding intensity (ln(normalized median fluorescence intensity)); higher = stronger DNA binding. In a few lines: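 Binding intensity is defined as the maximum Masliner-normalised natural-log median intensity across replicate spots for either probe orientation. It was measured on an Agilent 4 × 180k array of primer-extended double-stranded 36-bp intergenic genomic probes and negative controls, to which GST-tagged P. falciparum DNA-binding domains made in E. coli were applied for 1 h in 1× PBS with 1% milk, 0.2 mg/ml BSA, 0.5% salmon testes DNA and 0.03% Triton X-100. Detection was by Alexa488 anti-GST antibody and scanning at 488 nm.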
With “TTTTTGCAAAAAGAAATAATTTTATTTTAGTTCGGA [CACACA_negctrl_site1718]”, the “gcPBM binding intensity (ln)” value was 8.78.
The figure for “TCATAATGAAAACAAGCACACATACATAAAATAAAA [CACACA_site9069]” is 9.7.
The figure for “AAGAAATATTTATACACACACACAAACATATATATA [CACACA_site1912]” is 10.2; for “CCCGAACAAACAAATAAACACACAAAAAAAAATATA [CACACA_site8540]” it is 9.63.
Next, “TAATAATTATTGCACGCACACAAAAACCTATAGATT [CACACA_site2931]”: 9.45; “TAAAAAAGAAAATATATACACACCAAAAAAAAAAAA [CACACA_site3146]”: 9.66.
With “AATATAAAAATGTTTACACACACACGGAAATATATT [CACACA_site7226]”, the “gcPBM binding intensity (ln)” value worked out at 10.1.
The figure for “TATATATACATATACACACACACACCGATATATATA [CACACA_site8706]” is 10.2; for “TATATACACAGACACACACACACATACACGCACATA [CACACA_site6909]” it is 10.3.
The figure for “TACATACACAAATACACACACAAATACATACACAAA [CACACA_site704]” is 10.1; for “CATAAATACAAATATACACACATATTTATATTTATA [CACACA_site7277]” it is 9.54.
On to “AAACCGTGGGAGCACACACACACACCGACACATATA [CACACA_site4338]”, for which the “gcPBM binding intensity (ln)” value is 10.1.
For the sequence “GGACAACAAACAAACACACACAAAAAAAAAATAAAA [CACACA_site3791]”, the “gcPBM binding intensity (ln)” value stood at 9.84.
Next, “AAAAATTTGGCATACACACACACACCCACACCCACA [CACACA_site587]”: 10.2.
In the case of “AAAACATACCTATATACACACATATAAATATAAATA [CACACA_site6956]”, the “gcPBM binding intensity (ln)” value amounted to 9.71.
For “AAAAAAAAAAGACACACACACACACGCATATACATA [CACACA_site7289]”, the “gcPBM binding intensity (ln)” value came out at 10.2.
For “TATATACACGCACATACACACAAATAAAAAAACACC [CACACA_site7578]”, the “gcPBM binding intensity (ln)” value came out at 9.93.
The figure for “ATCCTACTATGTTATACACACAATTACTTTTTTCTC [CACACA_site3712]” is 9.86.
Regarding “TGTTGATTTATCCTGTGTACGGATATATATCTTTCA [XGTACX_site7826]”, the “gcPBM binding intensity (ln)” value was determined as 9.27.
The figure for “ATGTAATATATTATATGTACATATTTTTATGTAGAT [XGTACX_site5945]” is 9.2; for “TGAACACGCACAAATACACACAAAAAAAATAAATAA [CACACA_site6257]” it is 9.63; for ATATATATGGAAACAGTGCAATACATATATATATAT it is 9.71.
The figure for “TATGAACACAGACACACACACAAAAAAAAAAAAAAA [CACACA_site7037]” is 9.27.
As for “AAAAAAAAAAAAAAAAAAAAAAAAAAATGAGATACA [GTGCAC_negctrl_site160]”, the “gcPBM binding intensity (ln)” value stood at 9.13.
Next, ATATATATATAATAAGTGCAAAAAAAAGAAAAAAAT: 9.74; “AAAAAAAAAAAAAAAACACACATACATACATACATA [CACACA_site6125]”: 9.61; “TATATTAAAAAAAAATGTACATATATATAATATATA [XGTACX_site1935]”: 9.19.
In the case of “AAAAAAAAAAGAATAGCACACACACCGATATAAATA [CACACA_site8111]”, the “gcPBM binding intensity (ln)” value was found to be 10.1.
With “ACAGAAAAAAGACACACACACATAATATACATACAT [CACACA_site6991]”, the “gcPBM binding intensity (ln)” value is 10.2.
The figure for “TGTTATATCAATAATATATAATAATACCCTTCTTTT [CACACA_negctrl_site1682]” is 9.06; for “ATTAGTTTTATATATAGTACATATAATTTTGAAGGT [XGTACX_site7445]” it is 9.2.
For the sequence “AGAAATATCTAATTGTGTACTCAAGAAAAAGTTACG [XGTACX_site372]”, the “gcPBM binding intensity (ln)” value was 9.29.
Consider “ATTTATTTATCAAATATTATCTTAAAAAAAAAAGAA [CACACA_negctrl_site1345]”, for which the “gcPBM binding intensity (ln)” value was found to be 8.79.
As for “CATATACATACACATACACACATACAGACATACACA [CACACA_site6919]”, the “gcPBM binding intensity (ln)” value was determined as 9.83.
The figure for “AAAAAAAAAAAAAACACACACACACGCACATATACA [CACACA_site7288]” is 10.2.
Next, “CAAAAAATGAAACACACACACACACCCATAAATAAA [CACACA_site1231]”: 10.1; “CCCCATATAATGAACACACACACTCCTCATAATTAA [CACACA_site628]”: 10.2.
With “CTTATATATTGCCCTTCACACACACCCATATATATA [CACACA_site8795]”, the “gcPBM binding intensity (ln)” value was 10.1.
As to “CACACGCACGAACACACACACACACGCATATAAATA [CACACA_site6302]”, the “gcPBM binding intensity (ln)” value amounted to 10.3.
The figure for “AAAAAGGAGAAACACACACACACACCCATATATATA [CACACA_site905]” is 10.2.
Next, “TAAAAAAAAAAAAAAACACACATATAAATATTTATA [CACACA_site6702]”: 9.45; “CTTATATTAAAACACACACACGCACAAAACAGAAAT [CACACA_site1462]”: 10.2; “CCATAAAAAGGATACACACACACACCCACATATATA [CACACA_site903]”: 10.2.
As to “ATTATATATATTTATGCACACAAAATATATTATATA [CACACA_site9244]”, the “gcPBM binding intensity (ln)” value was 9.29.
With “TGTTTAACATTTATATGTACATATATTCACATATTA [XGTACX_site342]”, the “gcPBM binding intensity (ln)” value is 9.29.
Next, “TTATCCTTGTAACAATGTACACATTATTTAATACTT [XGTACX_site1830]”: 9.29; “TTTCTTAAAATGTTATGTACATATTTCGTTTCAAAG [XGTACX_site6102]”: 9.01.
Next, “ATAATATAACACAAATGTACAAAAAATAAATAAATA [XGTACX_site385]”: 9.51; “TGTAATAATCTTCATTTCTTTTTTTTTTTTTTTTGT [CACACA_negctrl_site1388]”: 8.96; “TATTACTTGATATATACACACATATAACATAAATGC [CACACA_site7783]”: 9.45.
Turning to “TATATATATATATATACATGCATACATATACATACA [TGCATGCA_site897]”, the “gcPBM binding intensity (ln)” value amounted to 9.14.
Take “ATATATATATATATATGTACTCATATTTTATTATTT [XGTACX_site898]”: the “gcPBM binding intensity (ln)” value was determined as 9.
Next, “ATATAAATAAACAGGTGTACTATAATGTTCATAGTA [XGTACX_site1553]”: 9.47; “TCTTTTAAATAACAACATAAATAAATAAATAAATAA [GTGCAC_negctrl_site319]”: 9.01; “AGTATTCACTTAATATGTACATATTTATTATAAGAG [XGTACX_site3434]”: 9.11.
Next, “TACATATTTTTCTTTTCACACATGGAAAAAAAAGGT [CACACA_site5146]”: 9.11.
In the case of “AATTAAAATAATAATACACACATCATAGAAAAAGAC [CACACA_site292]”, the “gcPBM binding intensity (ln)” value was found to be 10.4.
Regarding “GGTCTTTTCAACACACGTACATAAAAATATTATACA [XGTACX_site5360]”, the “gcPBM binding intensity (ln)” value is 9.47.
Next, “TATATAAACACGTACACACACATATAGGTATTTATA [CACACA_site7615]”: 9.97; “AACAAAATTGAAGGAACACACATACAGATATATATA [CACACA_site4264]”: 9.81.
As to “TATATACATAAACACACACACACATATATATATATA [CACACA_site8707]”, the “gcPBM binding intensity (ln)” value worked out at 10.1.
“TACATAAATACATACATACACACATATATATATATA [CACACA_site2105]”: the “gcPBM binding intensity (ln)” value stood at 9.56.
In the case of “AAGCATACATCAAGCACACACACACCCACAGAGACA [CACACA_site4362]”, the “gcPBM binding intensity (ln)” value was 9.89.
The figure for “AATATAGATACATATACACACACACCCATACATATA [CACACA_site9137]” is 10.1.
